Source: the supplement of paper PMC6555819

What was measured:
Assay in all cases: PBM binding z-score (relative to random genomic background probes); higher = stronger binding; sequences stand for … in GC…GCGATTGACAGCGTAGAATGAAGG
[1] = tested on: FXR:RXRa (NR concentration 270 nM, RXRa partner concentration 90 nM)
Method in brief: (§1)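 On custom Agilent 4×180K arrays, double-stranded probes with 34-nt variable regions carried direct-repeat seeds, single-nucleotide variants, half-site ablations or random human genomic background. Ligand-free nuclear receptor dimers were applied for 1 h, and binding was read with antibodies against each partner (one per run). Binding z-scores come from regression-normalized fluorescence, with the random background probes as reference.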

[2] = tested on: LXRa:RXRa (NR concentration 270 nM, RXRa partner concentration 90 nM)
Method in brief: as §1

[3] = tested on: LXRa homodimer (NR concentration 270 nM)
Method in brief: as §1

[4] = tested on: LXRb:RXRa (NR concentration 270 nM, RXRa partner concentration 90 nM)
Method in brief: as §1

[5] = tested on: LXRb homodimer (NR concentration 270 nM)
Method in brief: as §1

[6] = tested on: PPARa:RXRa (NR concentration 270 nM, RXRa partner concentration 90 nM)
Method in brief: as §1

[7] = tested on: PPARg:RXRa (NR concentration 180 nM, RXRa partner concentration 90 nM)
Method in brief: as §1

[8] = tested on: PPARg:RXRa 270nM:90nM, anti-RXR (NR concentration 270 nM, RXRa partner concentration 90 nM)
Method in brief: as §1

[9] = tested on: PPARg:RXRa 30nM:10nM, anti-RXR (NR concentration 30 nM, RXRa partner concentration 10 nM)
Method in brief: as §1

[10] = tested on: PPARg:RXRa 90nM:30nM, anti-RXR (NR concentration 90 nM, RXRa partner concentration 30 nM)
Method in brief: as §1

[11] = tested on: PPARg:RXRa DBDmut IVT, anti-RXR (DBD mutation: RXRa K156A/R161A, NR concentration 270 nM, RXRa partner concentration 90 nM)
Method in brief: as §1

[12] = tested on: PPARg:RXRa IVT, anti-PPARg (NR concentration 270 nM, RXRa partner concentration 90 nM)
Method in brief: as §1

[13] = tested on: PPARg DBDmut:RXRa IVT, anti-PPARg (DBD mutation: PPARg1 K132A/R137A, NR concentration 270 nM, RXRa partner concentration 90 nM)
Method in brief: as §1

[14] = tested on: PPARg DBDmut IVT, anti-PPARg (DBD mutation: PPARg1 K132A/R137A, NR concentration 270 nM)
Method in brief: as §1

[15] = tested on: PPARg homodimer (NR concentration 180 nM)
Method in brief: as §1

[16] = tested on: PXR:RXRa (NR concentration 270 nM, RXRa partner concentration 90 nM)
Method in brief: as §1

[17] = tested on: PXR homodimer (NR concentration 270 nM)
Method in brief: as §1

[18] = tested on: RARa:RXR (NR concentration 270 nM, RXRa partner concentration 90 nM)
Method in brief: as §1

[19] = tested on: RARa homodimer (NR concentration 270 nM)
Method in brief: as §1

[20] = tested on: RARb:RXRa (NR concentration 270 nM, RXRa partner concentration 90 nM)
Method in brief: as §1

| Sequence | PBM binding z-score [1] | PBM binding z-score [2] | PBM binding z-score [3] | PBM binding z-score [4] | PBM binding z-score [5] | PBM binding z-score [6] | PBM binding z-score [7] | PBM binding z-score [8] | PBM binding z-score [9] | PBM binding z-score [10] | PBM binding z-score [11] | PBM binding z-score [12] | PBM binding z-score [13] | PBM binding z-score [14] | PBM binding z-score [15] | PBM binding z-score [16] | PBM binding z-score [17] | PBM binding z-score [18] | PBM binding z-score [19] | PBM binding z-score [20] |
| --- | --- | --- | --- | --- | --- | --- | --- | --- | --- | --- | --- | --- | --- | --- | --- | --- | --- | --- | --- | --- |
| ACTAGTTGGTCAGCTTAGGTCACACACAATTCGG | 1.75 | 1.6 | 1.42 | 1.82 | 0.877 | 1.97 | 1.07 | 1.05 | 0.166 | 0.931 | 1.43 | 1.87 | 0.8 | 0.659 | 1.88 | 2.67 | 0.251 | 2.57 | 1.13 | 2.65 |
| GCTATTAGTTGAAAGGGCAAGCGAATGATTCTCG | 0.532 | 0.54 | -0.0155 | 0.379 | -0.106 | 2.13 | 2.5 | 4.12 | 2.04 | 4.08 | 0.45 | 0.54 | -0.251 | 0.055 | 1.28 | 0.469 | 0.0641 | 1.19 | 0.795 | 1.94 |
| ACCAGCAGGCCAAGTTTGGGTCACTCAAACAAAG | 0.266 | -0.108 | -0.521 | 0.635 | -0.887 | 1.31 | -0.217 | 0.223 | -0.767 | -0.323 | -0.512 | 0.814 | -0.754 | -1.36 | 0.25 | 0.747 | -0.419 | 1.27 | -0.97 | 1.89 |
| GATACAGGGTCAGCTAGAGTCCAGAGTATGGAAA | 4.63 | 2.73 | -0.197 | 2.46 | -0.266 | 4.62 | 3.75 | 3.12 | 0.896 | 1.87 | 1.24 | 2.05 | 0.791 | 0.0344 | 1.83 | 4.14 | -0.0221 | 4.01 | 0.0956 | 3.84 |
| GGAAAGAGGGCAAGTTGATAGCAGAGTTTGATGG | 1.6 | 1.58 | 0.345 | 1.25 | 0.718 | 2.15 | 1.14 | 1.59 | 0.606 | 1.04 | 3.57 | 2.18 | 0.748 | -0.108 | 1.67 | 1.29 | 1.23 | 0.849 | 1.34 | 2.93 |
| CCTTACGGGTCACGAGGTTATAGTACGACGAGCG | 6.36 | 4.81 | 0.561 | 4.06 | 0.224 | 6.09 | 7.25 | 6.66 | 3.38 | 5.43 | 4.32 | 5.17 | 1.09 | 0.529 | 2.24 | 4.61 | 0.539 | 6.16 | 1.16 | 4.59 |
| TCTATTAGTTGATGGGCAACCGACGAGTCCGTTT | 0.353 | 0.502 | -0.0154 | 0.186 | 0.322 | -0.00429 | 0.0134 | 1.55 | 3.41 | 2.29 | 2.03 | 0.211 | 0.778 | 1.05 | 0.547 | 0.231 | 0.849 | -0.171 | 0.633 | 0.125 |
| TCTATTAGTTAATTAGGGCAACCGAAACAGCGGA | 0.524 | 0.526 | 0.315 | 0.637 | 0.558 | 2.73 | 2.2 | 2.94 | 3.88 | 3.37 | 4.63 | 5.38 | 1.64 | 1.52 | 0.99 | 0.546 | 0.152 | 0.998 | 1.68 | 1.04 |
| GCTAGCAGGCCATTTGGGTCACTCGATGACGGGC | -0.0398 | -0.0743 | -0.738 | -0.0448 | -0.791 | 1.25 | 0.641 | 0.713 | -0.472 | 0.633 | 2.18 | 2.18 | -0.31 | -1.28 | -0.101 | 0.388 | -0.29 | 0.794 | -0.742 | 1.39 |
| CGTCCAAGGTTAAAGGTCAGTGAAGAGATGACGG | 6.23 | 5.21 | 1.72 | 4.9 | 0.226 | 6.28 | 8.06 | 7.36 | 6.31 | 8.12 | 1.93 | 4.19 | 0.18 | 0.148 | 3.37 | 5.79 | 0.975 | 7.42 | 1.36 | 5.01 |
| GCTTACGGGTCAAAGGTTGTAGCATGAATAGAAT | 7.18 | 4.99 | 0.175 | 4.72 | 0.259 | 6.6 | 9.83 | 8.57 | 7.45 | 9.31 | 5.13 | 5.38 | 0.728 | 1 | 3.02 | 5.04 | 0.237 | 7.21 | 0.364 | 3.99 |
| ACTATTAGTTGAGCCGAGGGCAACCGATAGGTTG | 0.981 | 0.0811 | -0.117 | -0.118 | 0.161 | 0.302 | 0.401 | -0.167 | -0.144 | -0.0304 | -0.387 | 0.273 | 0.194 | -0.123 | -0.122 | 1.43 | 0.308 | 0.433 | 0.387 | 1.21 |
| CCTGACGGGTCACTCCAGGTTATAGCATCGGAGT | 3.43 | 7.46 | 1.51 | 4.58 | -0.132 | 3.79 | 1.84 | 2.43 | 0.306 | 1.44 | 1.01 | 2.14 | -0.43 | -0.483 | 1.81 | 4.64 | 0.176 | 3.34 | -0.12 | 3.31 |
| CTCTAAAGGTCGTGCTCAGGTGAGTATACCAAAC | 5.37 | 4.54 | 0.529 | 3.65 | 0.548 | 5.2 | 3.27 | 4.11 | 0.925 | 2.64 | 1.12 | 2.17 | 0.717 | 0.316 | 1.58 | 3.09 | -0.0495 | 4.14 | -0.0895 | 3.93 |
